About 79,000 compounds went through this panel and 15% of them were active in at least one assay; those are over-represented in the sample as a whole. A number with no mark means an inactive call. Activity calls are given as the source filed them. No stated cut-off is given here; in the data, active means growth inhibition above about 70%; inactive means the rest.

The assay can be described thus: NCI Yeast Anticancer Drug Screen. Data for the bub3 strain (AID 167). The following applies: S. cerevisiae bub3 mutant strain, at 50.0 µM, active compounds read high. As for the experimental part:
Growth inhibition of yeast strains with defined genetic alterations is measured as a screen for potential anti-cancer activity. Selected strains with alterations in DNA damage repair or cell cycle control were exposed to compounds and growth inhibition was measured relative to vehicle treated controls. The strain used in this assay is bub3
For `Cc1cc(Cl)cc(Cc2cc(Cl)cc(C)c2O)c1O`, the growth inhibition is 22.1%.
For `CCCCn1cnc2c(=O)[nH]cnc21`, the growth inhibition was 8.95%.
As to `O=S(Cc1ccccc1)/C(=C/NC(=S)Nc1ccccc1)c1ccccc1` (stereo not given), the growth inhibition is -16.9%.
The figure for `C(=C\c1ccncc1)/c1ccncc1` is 7.8%; for `O=S(=O)(OCCOS(=O)(=O)c1ccccc1)c1ccccc1` it is -9.1%.
Regarding `C=CCN1CCCC1=O`, the growth inhibition is -16.2%.
Consider `CCOC(=O)/C(O)=C(\C=N\C(=S)Nc1ccc(Cl)c(Cl)c1)C(=O)OCC`, for which the growth inhibition was 49.5%.
On to `COc1cccc2c1Cc1ccccc1-2`, for which the growth inhibition is 43.1%.
As for `CC(=O)NC(CCc1ccc(Cl)c(Cl)c1)c1cccc(O)c(=O)c1` (stereo not given), the growth inhibition was 82.5% (active).
On to `CCN(CC)CCOC(=O)Nc1c(C(C)C)cccc1C(C)C`, for which the growth inhibition is 13%.
Regarding `O=C(OCc1ccccc1)n1nnc2ccccc21`, the growth inhibition is 19.2%.
With `Nc1nc(N)nc(N2CCCCC2)n1` the figure was -4.25%; with `NNc1ncnc2nc[nH]c12`, -15.9%.
With `CSc1nsc(N)n1` the figure was 16.8%; with `COc1ccc(/C=N/NC(=O)COCC(=O)N/N=C/c2ccc(OC)cc2)cc1`, -33%.
As for `C=CCOc1ccc(Cl)cc1Cl`, the growth inhibition was 6.65%.
With `Cc1ccc(N2C(=O)c3cccc4c(N)c(S(=O)(=O)O)cc(c34)C2=O)cc1` the figure was -13.7%.
In the case of `Nc1cc(F)ccc1[N+](=O)[O-]`, the growth inhibition was -8.75%.
Regarding `Cc1ccc(S(=O)(=O)NC(=O)NCCSSCCNC(=O)NS(=O)(=O)c2ccc(C)cc2)cc1`, the growth inhibition was 18.6%.
Take `Cc1c(-c2ccc(C3CCCCC3)cc2)nc2ccc(F)cc2c1C(=O)O`: the growth inhibition is 1.8%.
With `CC(C)(C)CC1(C)NC(=O)NC1=O` (stereo not given) the figure was 7.25%; with `C#CC(O)c1ccccc1` (stereo not given), 0.9%; with `O=C(O)Cc1cccc2ccccc12`, -9.65%.
Regarding `Oc1ccc(CCC2CCNc3ccccc32)cc1` (stereo not given), the growth inhibition was -3.95%.
For the molecule `CCCCCCCCNC(=O)C(C)C`, the growth inhibition is -18.6%.
`Nc1ccn(C2OC(CO)C(O)C2F)c(=O)n1` (stereo not given): the growth inhibition is -0.1%.
`C=C1SC(=Nc2c(C)cccc2C)N(c2nc(Cl)nc(Cl)n2)C12CCCCC2`: the growth inhibition is 10.9%.
Regarding `O=C(O)c1cc(I)ccc1O`, the growth inhibition was -12.7%.
The figure for `O=S(=O)(O)c1ccc(O)c(C2CCCCC2)c1` is -12.2%; for `COc1ccc(/C=C\C(=O)/C=C/c2ccc(OC)cc2)cc1` it is -3.35%.
For the molecule `CCCCCCCCCCCCCCCCCC(=O)NCCNC(=O)CCCCCCCCCCCCCCCCC`, the growth inhibition was 1.5%.
As for `COC1OC(CO)C(OC)C(O)C1O` (stereo not given), the growth inhibition was -0.65%.
With `Oc1cccc(CNC2CCCCC2)c1` the figure was -22.4%; with `CN1CCCN(C(c2ccccc2)c2ccc(Cl)cc2)CC1` (stereo not given), 27.6%.
The figure for `Cn1c(=O)[nH]c2ccccc2c1=O` is 6.85%; for `Cc1cc(Cc2ccccc2)c(O)c(Cc2ccccc2)c1` it is 12.3%; for `NS(=O)(=O)c1cc(=O)[nH]c(=O)[nH]1` it is -1.95%.
For `CCC(=O)Oc1ccc2ccccc2c1`, the growth inhibition is 17.4%.
For the molecule `COC(C(=O)C(O)C(C)O)C1Cc2cc3cc(OC4CC(OC5CC(O)C(O)C(C)O5)C(O)C(C)O4)c(C)c(O)c3c(O)c2C(=O)C1OC1CC(OC2CC(O)C(OC3CC(C)(O)C(O)C(C)O3)C(C)O2)C(O)C(C)O1` (stereo not given), the growth inhibition was -11.2%.
As for `COc1ccc(C2CC(c3ccccc3)=Nc3ccccc3S2)cc1` (stereo not given), the growth inhibition is 25.2%.

The record behind these values is PubChem BioAssay (NCI).
